Measured values: PubChem BioAssay (NCATS)
Several values for one entry are separate records, joined by “and”; a condition that tells them apart may be missing. Equal values may be shown once. Records with an inconclusive call do not appear. Activity calls are given as the source filed them. Unless noted, calls come from the whole dose curve; as a rule, active = well fitted curve in the direction sought with a large enough effect; inconclusive = small, poorly fitted or top-dose-only effect, or another doubt; inactive = no such curve, though single readings can be large; an effect the other way counts as inactive or inconclusive.

Experiments:
[1] = Validation of Assay for Modulators of Lamin A Splicing (AID 1459; active = well fitted curve in the direction sought with a large enough effect in the signal ratio; the % refers to the signal ratio;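 note: cells exposed to compound for two days before reading; 0% is about no effect; ratio rise marks activators and ratio drop marks inhibitors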)
Outline: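 Splicing correction read as GFP (500-530 nm) over DsRed2 (575-640 nm) object intensity after 48 h compound exposure of reporter HeLa S3 clones (600 cells/well, 2% FBS medium); ancitabine and cycloheximide titrations, 0.5% DMSO as vehicle.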

[2] = qHTS Assay for Lipid Storage Modulators (AID 1519; calls by dose curve; for activity change, negative = inhibition: % is set by controls: 0 for no effect and ±100 for the full control effect); settings: Drosophila S3 cells, BODIPY lipid droplet/cell ratio, laser cytometry, cells loaded with oleic acid
Outline: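 Cells seeded at 5,000 per well were treated with compounds over a concentration series and loaded with oleic acid (400 uM, as added). Lipid droplet fluorescence (488 nm excitation, 500-530 nm channel) was read by laser-scanning cytometry and normalized to 20 uM Triacsin C.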

[3] = Counterscreen for APE1 Inhibitors: Fluorescent Dye Displacement Validation Assay (AID 1707);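 note: plate controls were ThO with dsDNA and no compound for no effect and ThO without dsDNA for full effect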
Outline: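 Thiazole Orange displacement from dsDNA: 250 nM ThO with 50 nM TAMRA-labelled abasic-site (tetrahydrofuran) duplex in 50 mM Tris-HCl pH7.5, 50mM NaCl, 2 mM MgCl2, 0.01% Tween-20. Loss of endpoint fluorescence (ex 480 nm, em 540 nm) flags DNA binders.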

[4] = biological target: Endonuclease 4 (Escherichia coli (strain K12)) (UniProt P0A6C1); assay: Counterscreen for APE1 Inhibitors: qHTS Validation Assay for Inhibitors of Endonuclease IV (AID 1708); note: % is set by controls: 0 for no effect and ±100 for the full control effect
Outline: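 qHTS concentration-response format; LOPAC1280 tested under APE1-screen conditions. 2 nM enzyme, 15 min compound preincubation at RT, then 50 nM TAMRA/BHQ-2 abasic substrate; kinetic fluorescence read, three reads at 60 s intervals.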

[5] = qHTS for differential inhibitors of proliferation of Plasmodium falciparum line Dd2 (AID 1882); settings: Potency: Plasmodium falciparum Dd2 proliferation inhibition; note: nearly all actives have a fitted effect of over 65% in size; note: potency is the fitted concentration of half-maximal effect;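 for activity change, negative = inhibition: plate controls were DMSO vehicle for no effect and 0.29 µM artemisinin for full effect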
Outline: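 Dd2-infected erythrocytes (0.3% parasitemia, 2.5% hematocrit final) incubated with compound 72 h at 37 C, 5% CO2; lysed with saponin/Triton buffer containing SYBR Green I, incubated overnight in the dark, then read by fluorescence (485/535 nm). Normalized to 0.29 uM artemisinin and DMSO.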

[6] = qHTS for differential inhibitors of proliferation of Plasmodium falciparum line W2 (AID 1883); settings: Potency: Plasmodium falciparum W2 proliferation inhibition;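 note: parasites grown with compound for 72 h before lysis and staining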; note: potency is the fitted concentration of half-maximal effect;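 for activity change, negative = inhibition: 0% = vehicle wells and -100% = control inhibitor wells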
[7] = biological target: DNA repair nuclease/redox regulator APEX1 (Homo sapiens) (UniProt P27695); assay: qHTS Validation Assay for Inhibitors of the Human Apurinic/apyrimidinic Endonuclease 1 (APE1) (AID 1705;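 note: TAMRA fluorescence gain over two minutes as APE1 cuts a quenched THF abasic duplex; % is set by controls: 0 for no effect and ±100 for the full control effect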)
DNA repair nuclease/redox regulator APEX1 (Homo sapiens), sequence (P27695 whole entry, looked up): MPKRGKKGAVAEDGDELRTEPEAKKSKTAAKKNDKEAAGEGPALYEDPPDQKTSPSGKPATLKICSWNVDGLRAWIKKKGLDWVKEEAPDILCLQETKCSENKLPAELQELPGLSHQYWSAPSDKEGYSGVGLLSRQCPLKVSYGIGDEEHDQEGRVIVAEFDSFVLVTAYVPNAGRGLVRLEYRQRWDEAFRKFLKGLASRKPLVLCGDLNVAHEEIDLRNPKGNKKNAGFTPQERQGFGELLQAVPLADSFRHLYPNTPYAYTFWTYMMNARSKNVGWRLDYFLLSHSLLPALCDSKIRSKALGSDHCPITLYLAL
Outline: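 Activity read as rising fluorescence (598 nm emission, 525 nm excitation) from incision of a TAMRA/BHQ-2 duplex carrying a THF abasic site (50 nM). Compound and enzyme sat 15 min at RT before substrate start; signal change between first and third 60-s reads.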

[8] = qHTS for differential inhibitors of proliferation of Plasmodium falciparum line 7G8 (AID 1815);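 note: parasite growth measured after three days of incubation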; note: potency is the fitted concentration of half-maximal effect;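 for activity change, negative = inhibition: plate controls were vehicle wells for no effect and reference inhibitor wells for full effect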
[9] = qHTS for differential inhibitors of proliferation of Plasmodium falciparum line 3D7 (AID 1876); note: potency is the fitted concentration of half-maximal effect
[10] = qHTS for differential inhibitors of proliferation of Plasmodium falciparum line D10 (AID 1877);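 note: parasites grown with compound for 72 h before DNA staining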; note: potency is the fitted concentration of half-maximal effect;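 for activity change, negative = inhibition: plate controls were vehicle wells for no effect and reference inhibitor wells for full effect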
[11] = qHTS for differential inhibitors of proliferation of Plasmodium falciparum line HB3 (AID 1886); settings: Potency: Plasmodium falciparum HB3 proliferation inhibition;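 note: parasites grown with compound for 72 h before SYBR Green readout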; note: potency is the fitted concentration of half-maximal effect;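 for activity change, negative = inhibition: plate controls were vehicle for no effect and reference inhibitor for full effect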
[12] = biological target: Alpha-galactosidase A (Homo sapiens) (UniProt P06280); assay: Counterscreen for Glucocerebrosidase Inhibitors: qHTS Assay for Human alpha-Galactosidase at pH 4.5 (AID 992); note: 0% is about no effect
Alpha-galactosidase A (Homo sapiens), sequence (P06280 whole entry, looked up): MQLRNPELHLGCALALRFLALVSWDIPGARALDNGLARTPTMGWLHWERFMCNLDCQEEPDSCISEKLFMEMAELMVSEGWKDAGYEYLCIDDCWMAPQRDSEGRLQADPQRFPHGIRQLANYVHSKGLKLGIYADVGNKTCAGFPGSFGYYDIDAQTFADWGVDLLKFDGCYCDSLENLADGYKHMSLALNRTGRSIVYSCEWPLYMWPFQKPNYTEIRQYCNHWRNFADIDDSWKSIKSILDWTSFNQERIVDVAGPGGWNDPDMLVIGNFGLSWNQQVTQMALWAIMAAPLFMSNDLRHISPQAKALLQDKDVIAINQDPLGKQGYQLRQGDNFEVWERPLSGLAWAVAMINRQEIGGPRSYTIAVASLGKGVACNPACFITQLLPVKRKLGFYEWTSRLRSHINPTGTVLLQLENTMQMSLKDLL
Outline: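 Enzyme at 2 nM final was combined with compound (0.7 nM to 77 uM) and 80 uM 4-methylumbelliferyl alpha-D-galactopyranoside in 50 mM citric acid, 0.005% Tween-20, pH 4.5. After 20 min at room temperature, fluorescence was read (Ex 365/Em 440 nm); AC50 came from Hill fits.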

[13] = biological target: alpha-glucosidase (Oryza sativa, rice) (UniProt Q653V4); assay: Counterscreen for Glucocerebrosidase Inhibitors: qHTS Assay for Rice alpha-Glucosidase at pH 5.0 (AID 997);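 note: 0% = full activity with enzyme and -100% = basal without enzyme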
Outline: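 Rice alpha-glucosidase (4 nM final) with 400 uM 4-methylumbelliferyl-alpha-D-glucopyranoside in citrate buffer pH 5.0, 20 min at room temperature, stopped at pH 10; fluorescence 365/440 nm, compounds 0.7 nM–77 uM, AC50 from Hill fits.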

[14] = qHTS for differential inhibitors of proliferation of Plasmodium falciparum line GB4 (AID 1816); settings: Potency: Plasmodium falciparum GB4 proliferation inhibition;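 note: parasite growth measured after 72 h incubation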; note: potency is the fitted concentration of half-maximal effect;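 for activity change, negative = inhibition: 0% = vehicle DMSO and -100% = reference inhibitor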
[15] = measured here: cell count channel max response
[16] = measured here: lipid channel max response

CC(N=C(NC#N)Nc1ccncc1)C(C)(C)C (stereo not given)
inactive: outcome [1] | activity change, negative = inhibition ([2]; at 57.5 µM (top of the series)) 13.9% and 0.102% | outcome [3] | Potency [4] | Potency [5]
active: Potency [6] 11.2 µM
14.8% and -22.8%: max response [2, 16]
1.72% and -23.9%: max response [2, 15]

COCCc1ccc(OCC(O)CNC(C)C)cc1 (stereo not given)
inactive: outcome [1] | activity change, negative = inhibition ([2]; at 57.5 µM (top of the series)) 2.43% | Potency [7] | outcome [3] | Potency [4] | Potency [8] | Potency [9] | Potency [10] | Potency [5] | Potency [11]
-15.7%: max response [2, 16]
-17.2%: max response [2, 15]

CCN(CC)CCNC(=O)c1cc(S(C)(=O)=O)ccc1OC
-8.3% and 33.5% and -17.4%: max response [2, 16]
-4.82% and 19.9% and -18.4%: max response [2, 15]
inactive: outcome [12] | outcome [13] | activity change, negative = inhibition ([2]; at 25.7 µM (top of the series)) -2.02% | activity change, negative = inhibition ([2]; at 57.5 µM (top of the series)) 7.41% and 1.69% | Potency [7] | outcome [3] | Potency [8] | Potency [14] | Potency [9] | Potency [10] | Potency [5] | Potency [6] | Potency [11]

CCc1c(C)[nH]c2c1C(=O)C(CN1CCOCC1)CC2 (stereo not given)
inactive: outcome [12] | outcome [13] | outcome [1] | outcome [3] | Potency [4] | Potency [8] | Potency [14] | Potency [9] | Potency [10] | Potency [11]

O=C(O)CN(CCN(CC(=O)O)CC(=O)O)CCN(CC(=O)O)CC(=O)O
inactive: outcome [12] | outcome [13] | activity change, negative = inhibition ([2]; at 25.7 µM (top of the series)) -4.98% | activity change, negative = inhibition ([2]; at 57.5 µM (top of the series)) 0.152% | Potency [7] | outcome [3] | Potency [9] | Potency [10] | Potency [5] | Potency [6] | Potency [11]
-17.8% and 39.9%: max response [2, 15]
-19.2% and 38.7%: max response [2, 16]

Cc1cc(C)c(/C=C2\C(=O)Nc3ccccc32)[nH]1
inactive: outcome [1] | outcome [3] | Potency [4] | Potency [9] | Potency [10] | Potency [5] | Potency [11]

CC[N+](C)(C)c1cccc(O)c1
inactive: outcome [12] | outcome [13] | activity change, negative = inhibition ([2]; at 25.7 µM (top of the series)) 1% | activity change, negative = inhibition ([2]; at 57.5 µM (top of the series)) 8.9% and 0.601% | Potency [7] | outcome [3] | Potency [4] | Potency [8] | Potency [14] | Potency [5] | Potency [6] | Potency [11]
22.3% and 9.17% and -28.2%: max response [2, 15]
23.6% and 20.6% and -27.6%: max response [2, 16]

Cc1ccc(Cl)c(Nc2ccccc2C(=O)O)c1Cl
-11.6% and 13.1% and -37%: max response [2, 16]
inactive: outcome [12] | outcome [13] | activity change, negative = inhibition ([2]; at 25.7 µM (top of the series)) -1.03% | activity change, negative = inhibition ([2]; at 57.5 µM (top of the series)) 12.3% and -1.87% | Potency [7] | outcome [3] | Potency [4] | Potency [8] | Potency [14] | Potency [9] | Potency [10] | Potency [5] | Potency [6] | Potency [11]
-11.2% and 0.124% and -35.9%: max response [2, 15]

CCCN1C[C@H](CSC)C[C@@H]2c3cccc4[nH]cc(c34)C[C@H]21
active: Potency [8] 11.2 µM | Potency [14] 5.62 µM | Potency [9] 11.2 µM | Potency [10] 11.2 µM | Potency [6] 4.47 µM
inactive: outcome [1] | outcome [3] | Potency [4]

CN(C)CCOC(=O)COc1ccc(Cl)cc1
1.9% and 22.5% and -10.8%: max response [2, 15]
1.25% and 39.9% and -9.35%: max response [2, 16]
inactive: outcome [12] | outcome [13] | activity change, negative = inhibition ([2]; at 25.7 µM (top of the series)) 0.143% | activity change, negative = inhibition ([2]; at 57.5 µM (top of the series)) 11.6% and 1.09% | Potency [7] | outcome [3] | Potency [8] | Potency [9] | Potency [5] | Potency [6] | Potency [11]

OC(CCN1CCCCC1)(c1ccccc1)C1CCCCC1 (stereo not given)
inactive: activity change, negative = inhibition ([2]; at 57.5 µM (top of the series)) 1.74% | Potency [7] | outcome [3] | Potency [4]
-6.71%: max response [2, 16]
-10.4%: max response [2, 15]
active: Potency [14] 10 µM | Potency [9] 10 µM | Potency [10] 12.6 µM | Potency [5] 3.55 µM | Potency [6] 3.16 µM | Potency [11] 11.2 µM

CN1CCN(C2=Nc3ccccc3Oc3ccc(Cl)cc32)CC1
inactive: outcome [12] | outcome [13] | activity change, negative = inhibition ([2]; at 25.7 µM (top of the series)) -4.84% | activity change, negative = inhibition ([2]; at 57.5 µM (top of the series)) 10% and 2.23% | outcome [3] | Potency [4]
14.9% and 0.863% and -23%: max response [2, 15]
7.38% and 8.12% and -19.5%: max response [2, 16]
active: Potency [8] 7.08 µM | Potency [14] 11.2 µM | Potency [9] 12.6 µM | Potency [10] 11.2 µM | Potency [6] 5.01 µM | Potency [11] 10 µM

CN(C)CCN(Cc1cccs1)c1ccccn1
2.28% and 15.7%: max response [2, 15]
active: Potency [14] 5.62 µM | Potency [5] 7.08 µM | Potency [6] 3.16 µM
3.57% and 22%: max response [2, 16]
inactive: outcome [12] | outcome [13] | activity change, negative = inhibition ([2]; at 25.7 µM (top of the series)) 0.542% | activity change, negative = inhibition ([2]; at 57.5 µM (top of the series)) 3.3% | outcome [3] | Potency [4] | Potency [9] | Potency [10] | Potency [11]

COc1ccc(CCN(C)CCCC(C#N)(c2cc(OC)c(OC)c(OC)c2)C(C)C)cc1OC (stereo not given)
inactive: outcome [1] | outcome [3] | Potency [4]
active: Potency [8] 7.08 µM | Potency [14] 6.31 µM | Potency [9] 3.16 µM | Potency [5] 3.55 µM | Potency [6] 2.24 µM | Potency [11] 2.82 µM

NC/C=C/C(=O)O
5.6%: max response [2, 15]
inactive: activity change, negative = inhibition ([2]; at 57.5 µM (top of the series)) 6.98% | Potency [7] | outcome [3] | Potency [4] | Potency [8] | Potency [14] | Potency [9] | Potency [10] | Potency [5] | Potency [6] | Potency [11]
13.9%: max response [2, 16]

CN(C)CCCN1c2ccccc2Sc2ccccc21
active: Potency [8] 11.2 µM | Potency [14] 10 µM | Potency [6] 0.794 µM | Potency [11] 10 µM
-16.2% and -4.1% and -25%: max response [2, 15]
-14.8% and 2.83% and -21.3%: max response [2, 16]
inactive: outcome [12] | outcome [13] | activity change, negative = inhibition ([2]; at 25.7 µM (top of the series)) 0.5% | activity change, negative = inhibition ([2]; at 57.5 µM (top of the series)) 7.75% and 0.211% | outcome [3] | Potency [4]
